# Shiga inhibitor – inhibitors of Shiga toxin in Vero cells | Vero cells, Shiga toxin protein synthesis inhibition reporter | inhibition, % at 38.7 µM | hit rate 9.2% among 290,000; in the data active = inhibition mostly above about 28%, no sharp cut-off; inactive = mostly below about 43%; note: 0% is about no effect
# Pf growth 48h – P. falciparum growth inhibition at 48 hours (one generation); hit rate 5.9% among 310,000; P. falciparum luciferase growth in erythrocytes, 48 h; Potency, µM (series often up to 28.7 µM), inactives show top-dose activity change, negative = inhibition, actives largely listed as inhibitors; note: potency is the fitted concentration of half-maximal effect; % is set by controls: 0 for no effect and ±100 for the full control effect
#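 Luciferase-expressing parasites in RBCs, 2% Hct / 0.1% parasitemia final; RPMI 1640 + 0.5% Albumax; 37 C, 5% CO2, one generation; luminescence read-out, lower signal = inhibition.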
# HCV inh – inhibitors of hepatitis C virus infection; Huh7.5.1 HCVcc-Cre infection, luciferase reporter, 44 h; Potency, µM (doses to about 41.8 µM), without a hit: at the top dose activity change, negative = inhibition, hits mostly inhibitors; hit rate 3.4% among 340,000; AID 651820; note: potency is the fitted concentration of half-maximal effect; % is set by controls: 0 for no effect and ±100 for the full control effect
#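 Cells seeded at 1,000/well and cultured 4 h, then compounds added followed by HCVcc-Cre virus (~0.5 moi). After 44 h further culture, luciferase substrate was added, plates held 15 min at room temperature, and luminescence read for 15 sec.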
# AMA1-RON2 inh – AMA1-RON2 (P. falciparum) interaction inhibition. AlphaScreen AMA1-biotinylated RON2 peptide binding. Potency, µM (highest dose often 58.2 µM), without a hit: at the top dose activity change, negative = inhibition, actives largely listed as inhibitors. hit rate 0.2% among 360,000. AID 720542;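 note: potency is the fitted concentration of half-maximal effect; 0% = vehicle wells and -100% = peptide control; nearly all actives have a fitted effect of over 45% in size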
#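 AMA1 (3D7) with his tag at 25 nM final met compounds first, then biotinylated RON2 peptide at 25 nM; detection used donor plus acceptor beads, 10 µg/mL apiece, read by AlphaScreen after 30 min at room temperature.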
# CHX counter – counter-screen for Shiga toxin inhibitors: cycloheximide protein synthesis inhibition; cell reporter, cycloheximide protein synthesis inhibition counterscreen; max response, %; hit rate 12% among 300,000; AID 2314; in the data active = max response mostly above about 13%, no sharp cut-off; inactive = mostly below about 14%; note: read at 38.3 µM for the half of the compounds with a filed dose; 0% is about no effect
# Pf growth 96h – P. falciparum growth inhibition at 96 hours | P. falciparum luciferase reporter growth, 96 h | Potency, µM (doses to about 28.7 µM), without a hit: at the highest dose activity change, negative = inhibition, hits mostly inhibitors | hit rate 6.9% among 320,000 | AID 504834; note: potency is the fitted concentration of half-maximal effect; % is set by controls: 0 for no effect and ±100 for the full control effect
#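 P. falciparum expressing integrated firefly luciferase grown in erythrocytes (2% hematocrit, 0.05% parasitemia final) with compounds for 96 hours at 37 C, 5% CO2. Growth inhibition read as loss of luminescence after adding luciferase detection reagent.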
# Numbers without * were called inactive; u = inconclusive; x = no result shown; [ ] = another dose, or the depositor's remark. A selection: hits, their analogues and other compounds. The true share with any hit is near 21%. Unless noted, calls come from the whole dose curve; as a rule, active = well fitted curve in the direction sought with a large enough effect; inconclusive = small, poorly fitted or top-dose-only effect, or another doubt; inactive = no such curve, though single readings can be large; an effect the other way counts as inactive or inconclusive.
SMILES,Shiga inhibitor,Pf growth 48h,HCV inh,AMA1-RON2 inh,CHX counter,Pf growth 96h
CC(=O)Nc1ccc(-c2ccnc3c2CC(C(=O)Nc2cccc(C(C)=O)c2)O3)cc1 (configuration not stated),x,x,x,3.4%,x,x
Cc1c(C=C2C(=O)N(C)C(=S)N(C)C2=O)c2ccccc2n1CC(=O)NCC1CCCO1 (configuration not stated),-8.8,u,4.2%,1.7%,1.0,11.7µM*
COc1ccccc1CNC(=O)C(=O)NCC1CCCN1S(=O)(=O)c1cccs1 (configuration not stated),x,11.7µM*,24.0%,-6.9%,x,0.0%
Nc1ccc(Br)cc1-c1nc2ccccc2[nH]c1=O,75.0*,31.8%,-13.5%,9.0%,20.4,1.5%
COc1cc([N+](=O)[O-])ccc1NC(=S)Nc1cccc(C(=O)O)c1,11.9,-9.7%,u,-3.5%,13.2,1.47µM*
CCCN(CCC)C(=O)c1cc2c(=O)n3cccc(C)c3nc2s1,-20.8,-1.4%[0.00184 µM],13.6%,17.4%,-1.6,-7.7%
O=C(NC(=S)NCc1ccccc1)c1cccc([N+](=O)[O-])c1,-6.5,0.0%,0.4%,30.3%,0.5,115.5%
COc1cc(CNC(=O)c2cc(-c3cc(OC)ccc3Cl)n[nH]2)cc(OC)c1,x,x,x,-1.9%,x,x
c1csc(-c2nc3ccccn3c2NC2CCCCC2)c1,-19.4,4.7%,-15.2%,-29.6%,-3.0,1.9%
COc1cccc(C(=O)NCc2ccc(-c3nc4ccccc4s3)cc2)c1,70.3*,0.0%,-12.2%,-2.1%,35.8*,x
Cc1cc(=O)n2nc(N3CCC(C(=O)NCc4ccccc4Cl)CC3)sc2n1,-3.6,u,-17.7%,12.9%,8.0,11.7µM*
CN(C(=O)COC(=O)CCc1c[nH]c2ccccc12)c1ccccc1,x,u,18.3%,-2.1%,x,-1.2%
NNc1nc(Nc2ccccc2)nc(N2CCCCC2)n1,-6.7,u,u,5.8%,10.0,x
COC(=O)C[C@@H]1CC[C@@H](NC(=O)Nc2cc(F)ccc2F)[C@@H](CO)O1,x,x,x,4.3%,x,x
Cc1ccc(C(=O)COC(=O)C2CC3CCCC(C2)C3=O)cc1[N+](=O)[O-] (configuration not stated),x,u,-8.5%,-3.6%,x,8.2%
COCCN(C(=O)CSc1nc2ccccc2c(=O)n1CC(C)C)c1c(N)n(Cc2ccccc2)c(=O)[nH]c1=O,16.9,10.4µM*,-27.1%,6.2%,-3.9,-51.0%
Cc1cc([N+](=O)[O-])ccc1NC(=O)COc1nsnc1N1CCOCC1,-5.1,1.85µM*,u,-13.7%,-2.7,-26.5%
Cc1ccc(NC(=O)CCNC(=O)c2ccc(Cl)cc2)nc1,73.6*,41.7%,2.3%,10.3%,40.9*,78.9%
COc1ccc(Br)cc1C(=O)Nc1ccccc1N1CCN(C(=O)c2ccccc2)CC1,-3.2,u,11.2µM*,2.4%,-1.9,-10.9%
O=C(Nc1cc(Cl)ccc1O)C1CC(c2ccccc2Cl)=NO1 (configuration not stated),36.2,-11.0%,5.7%,10.2%,-1.1,119.4%
CC[n+]1c(/C=C/Nc2ccccc2)sc2ccccc21,-13.3,u,-0.2%,41.5%,-4.6,-84.6%
Cc1cc2cc(CNC(=O)COc3ccccc3)ccc2n1C,-2.3,-0.6%,3.0%,-12.4%,-3.5,-1.9%
Cc1nn(Cc2ccc(Cl)c(Cl)c2)c(C)c1NC(=O)c1sc2ccccc2c1Cl,25.0,17.9%,22.4µM*,8.2%,15.0,4.2%[5.75 µM]
O=c1c2cc(Cl)cc(Cl)c2nc2n1CCC2,-15.0,2.4%,-8.5%,0.3%,0.9,9.3%
CCCNC(=O)c1sc2c(c1C(=O)Nc1ccccn1)CCCC2,13.4,-22.0%,10µM*,-17.1%,-1.6,u
SMILES,Shiga inhibitor,Pf growth 48h,HCV inh,AMA1-RON2 inh,CHX counter,Pf growth 96h
COc1ccccc1NC(=O)c1ccc(CSc2ccccc2)o1,-7.8,19.2%,x,-9.5%,15.9,-9.5%
C#CCNCCS(=O)(=O)N(Cc1ccc(Br)cc1)[C@@H](CC(C)C)C(=O)O,x,x,-3.2%,-1.5%,x,x
C(=N\Nc1nc2ccccc2[nH]1)/c1cccs1,123.6*,2.94µM*,23.8%,48.6%,69.1*,2.62µM*
COc1ccc(-c2csc(Nc3ccc(C)cn3)n2)cc1OC,75.4*,11.2%,12.6µM*,-4.1%,34.0*,158.7%
Cc1[nH]c(-c2ccc(F)cc2)cc1C(=O)N1CCN(c2ccccc2)CC1,-5.1,0.0%,u,-19.3%,-0.6,20.0%
CC1CN(C(=O)/C=C/c2ccccc2[N+](=O)[O-])CC(C)O1 (configuration not stated),-6.6,16.7%,-0.2%,6.3%,0.7,u
CN1CCN(C(=O)c2ccc3nc(-c4ccccc4)c(-c4ccccc4)nc3c2)CC1,-16.0,37.6%[5.75 µM],u,-13.6%,-0.8,4.7%
CCCN(C(=O)COC(=O)CNC(=O)c1ccc2ccccc2c1)c1c(N)n(Cc2ccccc2)c(=O)[nH]c1=O,x,27.7%,1.8%,-5.1%,x,29.8%
c1c2c(cc3sc(N4CCOCC4)nc13)OCO2,56.5*,0.2%,-8.7%,-20.3%,42.6*,21.5%
C[C@H](CO)N1C[C@H](C)[C@@H](CN(C)C(=O)C2CCCCC2)OCc2cn(nn2)CCCC1=O,x,x,x,13.0%,x,x
COc1ccccc1C(CNC(=O)C(CCSC)NS(=O)(=O)c1ccccc1F)N1CCCC1 (configuration not stated),x,u,0.1%,-20.0%,x,10.0%
Nc1ccc(N)cc1,95.4*,u,x,x,35.3*,u
COc1cnc(-c2ccccn2)nc1Oc1cccc(Cl)c1,-8.1,u,13.6%,44.3%,-0.6,2.62µM*
COc1ccc(C(=O)Nc2nc(-c3ccccn3)cs2)cc1S(=O)(=O)N1CCOCC1,x,x,11.2µM*,-61.3%,x,x
CCc1ccc(NC(=O)CC2C(=O)N(c3ccc(C)cc3)C(=O)N2CCc2ccncc2)cc1 (configuration not stated),-4.3,14.7µM*,-2.3%,2.3%,-4.9,-4.4%
O=C(CSc1ccsc1[N+](=O)[O-])Nc1cc(F)ccc1F,44.6*,-28.6%,-7.8%,-15.2%,19.5*,31.0%
COc1ccc(C(=O)N/N=C(\C)CC(=O)Nc2cccc(C(F)(F)F)c2)cc1,81.5*,0.7%,-1.7%,97.4%,39.0*,-13.0%
COCc1c(C(=O)OCC(=O)N2c3ccccc3CC2C)oc2ccccc12 (configuration not stated),26.1,9.8%,11.9%,-5.4%,-1.7,34.1%
CN1C(=O)/C(=C\c2ccc(OC(=O)c3ccco3)cc2)SC1=S,-5.0,32.5%,-10.3%,-5.3%,-0.9,0.0%
CC(C)(C)C(CN1CCCC1)OC(=O)c1ccccc1 (configuration not stated),-7.3,13.1%,-0.1%,14.3%,-1.2,-74.4%

# Screening results (PubChem)
